Data on 13 molecules can be found in the supplement of paper PMC10127200.

Structures can show the parent of a compound that is named as a salt.

In this experiment the test system is OVCAR4. The experiment is described as follows: Euclidean distance of Cell Painting phenotypic profile (signed KS, 77 features) to DMSO centroid (dimensionless distance); 5 or 10 uM (library dependent); higher = stronger phenotypic change vs DMSO (phenoactivity). The note with it: 48 h. Put shortly:
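Five cancer lines and a healthy fibroblast line received library compounds at 10 or 5 uM (library-dependent, 0.1% DMSO final) for 48 h. Stained cells were imaged confocally at 20X (9 fields/well). Harmony extracted 77 features, each scored as a signed Kolmogorov-Smirnov statistic against same-plate vehicle wells. Profiles were plate-position corrected, correlation-weighted and replicate-averaged at the top dose. Phenoactivity is the Euclidean distance from each profile to the median vehicle profile.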
As to `O=c1cc(-c2ccc(O)cc2)oc2cc(O)cc(O)c12` [Apigenin], the Euclidean distance is 1.32. Next, `CC(C)NCC(O)COc1cccc2[nH]ccc12` (stereo not drawn) [Pindolol]: 0.895; `COC(=O)C1=C(C)NC(C)=C(C(=O)OC2CCCN(Cc3ccccc3)C2)C1c1cccc([N+](=O)[O-])c1` (stereo not drawn) [Benidipine HCl]: 1.45. As to `CCc1cc(/C(C)=N/OCc2ccc(C3CCCCC3)c(C(F)(F)F)c2)ccc1CN1CC(C(=O)O)C1` [BAF312 (Siponimod)], the Euclidean distance turned out to be 1.25.

As to `O=C(O)c1cccnc1` [Nicotinic Acid], the Euclidean distance was found to be 1.03. As to `CC(=O)c1ccc(S(=O)(=O)NC(=O)NC2CCCCC2)cc1` [Acetohexamide], the Euclidean distance stood at 0.995. `CCOC(=O)[C@H](CCc1ccccc1)N[C@@H](C)C(=O)N1CCC[C@H]1C(=O)O` [Enalapril Maleate] displayed an Euclidean distance of 1.28. Next, `C[C@H]1C[C@H]2[C@@H]3CCC4=CC(=O)C=C[C@]4(C)[C@@]3(F)[C@@H](O)C[C@]2(C)[C@@]1(O)C(=O)CO` [Betamethasone]: 2. `O=c1ccc2ccccc2o1` [Coumarin] showed an Euclidean distance of 1.2.

`O=C(NC(Cc1cc(=O)[nH]c2ccccc12)C(=O)O)c1ccc(Cl)cc1` (stereo not drawn) [Rebamipide]: the Euclidean distance was determined as 1.06. For `COc1ccccc1N1CCN(CC(O)COc2cccc3ccccc23)CC1` (stereo not drawn) [Naftopidil], the Euclidean distance stood at 0.99. Consider `CCC[C@@H]1C[C@@H](C(=O)N[C@@H]([C@H]2O[C@H](SC)[C@H](OP(=O)(O)O)[C@@H](O)[C@H]2O)[C@H](C)Cl)N(C)C1` [Clindamycin Phosphate], for which the Euclidean distance was 1.38. For the molecule `N[C@@H](Cc1c[nH]c2ccccc12)C(=O)O` [L-Tryptophan], the Euclidean distance stood at 1.36.
